PP1 counter: counter-screen for PP5 inhibitors: inhibitors of human PP1-alpha; 320,000 compounds, 0.9% hits; P62136; purified PP1alpha, OMFP fluorescence; inhibition, % at 6.7 µM; AID 2235;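 active = inhibition above the mean inhibition of all tested compounds plus 3 SD, computed separately for each screening campaign, cut at about 15% in these data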
Beta cell apopt: blocks beta cell apoptosis | INS-1E cytokine-induced death, ATP luminescence, 48 h; percent of positive-control rescue, neutral wells zero | protection from apoptosis, % (concentration not given with the values) | 300,000 compounds, 0.8% hits | AID 435005;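 active = Every replicate reaches about 75%, or at least half do and their mean reaches it too, limit read from the data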;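 note: 0% = cytokine-treated negative control wells and 100% = positive control rescue; higher means more ATP so stronger rescue from cytokine killing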
CSC inhib: cancer stem cell inhibition | AID 2717 | inhibition, % at 7.5 µM | cancer stem cell-like cells viability, luminescence | 300,000 compounds, 1.1% hits; in the data active = inhibition above about 75%; tested in HMLE shEcad cells
PP5 primary: inhibitors of human protein phosphatase 5 (PP5) | inhibition, % at 6.7 µM | 320,000 compounds, 0.18% hits | purified PP5c, OMFP substrate fluorescence | P53041 | AID 1987;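 active = inhibition above the campaign's mean inhibition across all tested compounds plus 3 SD, cut at about 9.5% in these data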;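 note: 0% = DMSO only and 100% = 100 µM cantharidin control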
Calb FLC: affects C. albicans growth with fluconazole; 300,000 compounds, 0.57% hits; AID 1979; C. albicans CaCi-2 (fluconazole-resistant clinical isolate) + fluconazole, Alamar Blue growth, 48 h; growth inhibition, % (test concentration not listed);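 active = growth inhibition above about 58% in most replicates, limit read from the data, passing the limit was not always enough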;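 note: all wells also contain fluconazole at 8 µg/ml as a sub-toxic cotreatment; 0% = median of DMSO wells and 100% = median of geldanamycin control wells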
Mdm2-MdmX inh: disrupts the human Mdm2-MdmX interaction | SaOS-2 split-luciferase Mdm2/MdmX complementation, luminescence | inhibition, % at 8 µM | 330,000 compounds, 3% hits;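 active = inhibition of at least 50% at 8 µM in the primary screen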
Target sequence (O15151 whole entry, looked up): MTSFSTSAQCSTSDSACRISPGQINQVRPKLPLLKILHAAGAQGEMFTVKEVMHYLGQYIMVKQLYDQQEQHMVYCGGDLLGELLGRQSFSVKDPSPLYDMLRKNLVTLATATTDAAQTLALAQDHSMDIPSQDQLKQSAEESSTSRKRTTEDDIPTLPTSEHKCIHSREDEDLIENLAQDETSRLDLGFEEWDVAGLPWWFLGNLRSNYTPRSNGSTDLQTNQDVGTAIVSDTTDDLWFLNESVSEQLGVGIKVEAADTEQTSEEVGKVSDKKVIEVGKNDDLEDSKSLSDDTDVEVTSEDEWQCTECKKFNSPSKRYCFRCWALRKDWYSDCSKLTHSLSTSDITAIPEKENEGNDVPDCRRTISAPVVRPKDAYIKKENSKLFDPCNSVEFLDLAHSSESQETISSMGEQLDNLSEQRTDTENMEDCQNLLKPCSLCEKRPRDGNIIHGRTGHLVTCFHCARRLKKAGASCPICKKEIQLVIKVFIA
Target sequence (Q00987 whole entry, looked up): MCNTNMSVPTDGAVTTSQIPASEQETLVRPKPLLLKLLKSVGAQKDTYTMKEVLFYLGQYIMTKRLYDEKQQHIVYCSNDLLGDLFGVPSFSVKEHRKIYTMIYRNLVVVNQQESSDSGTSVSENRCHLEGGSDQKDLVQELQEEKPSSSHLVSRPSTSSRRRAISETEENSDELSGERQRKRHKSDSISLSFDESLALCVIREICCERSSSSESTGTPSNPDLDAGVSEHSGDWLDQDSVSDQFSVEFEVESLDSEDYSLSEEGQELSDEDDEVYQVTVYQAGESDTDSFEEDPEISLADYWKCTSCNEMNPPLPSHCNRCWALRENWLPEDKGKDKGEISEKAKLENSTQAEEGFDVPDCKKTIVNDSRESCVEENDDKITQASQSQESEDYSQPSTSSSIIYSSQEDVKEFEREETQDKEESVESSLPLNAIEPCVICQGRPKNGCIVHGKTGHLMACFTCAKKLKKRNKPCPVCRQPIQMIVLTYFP
The depositor's hits bear a star. Compounds with a hit are over-represented: about 4.9% of the library has one in this group of screens.

For CCCOc1ccc(C(=O)NNC(=S)NC(=O)CC)cc1 the results were PP1 counter 7, Beta cell apopt 71, CSC inhib 24, PP5 primary 1, Calb FLC 85* and Mdm2-MdmX inh 47.
Screening Cc1onc(-c2c(F)cccc2Cl)c1C(N)=S returned PP1 counter -4, Beta cell apopt -4, CSC inhib 5, PP5 primary 0, Calb FLC -6 and Mdm2-MdmX inh 18.
For O=[N+]([O-])c1ccc(O)c(P(=O)(c2ccccc2)c2ccccc2)c1 the results were PP1 counter 2, Beta cell apopt -6, CSC inhib 12, PP5 primary -1, Calb FLC 100* and Mdm2-MdmX inh 20.
Screening O=C(Nc1ccccc1-c1ccccc1)c1ccccc1 returned PP1 counter -3, Beta cell apopt 0, CSC inhib 12, PP5 primary 5, Calb FLC -4 and Mdm2-MdmX inh -2.
Screening CCCCNC(=O)Nc1nc2ccc(CC)cc2s1 returned PP1 counter 1, Beta cell apopt 9, CSC inhib 55, PP5 primary 0, Calb FLC 7 and Mdm2-MdmX inh -22.
`C=CCNCCOCCOc1ccc(Cl)cc1C(C)(C)C` gave PP1 counter 2, Beta cell apopt -12, CSC inhib 18, PP5 primary 5, Calb FLC -64 and Mdm2-MdmX inh 21.
For CCCCn1c(SCC(N)=O)nc2ccc(N3CCOCC3)cc2c1=O the results were PP1 counter 1, Beta cell apopt -2, CSC inhib 51, PP5 primary -1, Calb FLC 7 and Mdm2-MdmX inh 15.
COc1cc(NC(=O)C2=C(N3CCOCC3)/C(=C/c3ccc(Cl)cc3)CC2)cc(OC)c1OC was read as PP1 counter 0, CSC inhib 51, PP5 primary 4, Calb FLC -2 and Mdm2-MdmX inh 8.
Screening O=C(Nc1cccc(-c2csc(Nc3ccccc3)n2)c1)c1ccccc1 returned PP1 counter 1, Beta cell apopt 37, CSC inhib 100*, PP5 primary 5, Calb FLC 10 and Mdm2-MdmX inh -8.
`COc1ccccc1NC(=O)Nc1ccc(-n2ccc(C(F)(F)F)n2)cc1` gave PP1 counter 3, Beta cell apopt 13, CSC inhib 83*, PP5 primary 7, Calb FLC 0 and Mdm2-MdmX inh -17.
Screening COc1ccc(/C=C2\SC(=S)N(CCC(=O)Nc3ccc(C(=O)O)cc3)C2=O)cc1 returned PP1 counter 1, Beta cell apopt -2, CSC inhib -12, PP5 primary -1, Calb FLC -4 and Mdm2-MdmX inh -4.
`Cc1nn(Cc2cccc(F)c2)c(C)c1NC(=O)c1ccc(COc2ccccc2Cl)cc1` gave PP1 counter 4, Beta cell apopt 16, CSC inhib 101*, PP5 primary 5, Calb FLC -5 and Mdm2-MdmX inh 49.
For CCCCNC(=O)C(c1ccc(OCC(=O)OC)c(C(=O)OC)c1)N(CCc1c[nH]c2ccccc12)C(=O)CCCCCN1C(=O)NC(c2ccc(-c3ccccc3)cc2)C(C(=O)OCc2ccccc2)=C1C (configuration not stated) the results were Calb FLC -8 and Mdm2-MdmX inh 22.
`CCC1(c2ccccc2)NC(=O)N(CC(=O)N(C)Cc2c(F)cccc2Cl)C1=O` (configuration not stated) gave PP1 counter -2, Beta cell apopt -2, CSC inhib 1, PP5 primary 1, Calb FLC -4 and Mdm2-MdmX inh -4.
`O=C(O)c1[nH]c2ccccc2c1C(c1cc(Cl)cc([N+](=O)[O-])c1O)c1c(C(=O)O)[nH]c2ccccc12` gave PP1 counter 15*, CSC inhib -9, PP5 primary 1, Calb FLC 23 and Mdm2-MdmX inh 11.
For COc1ccc(NC(=O)NC(C)c2ccccc2)cc1 (configuration not stated) the results were Beta cell apopt -3, CSC inhib -18, Calb FLC 100* and Mdm2-MdmX inh 2.
For Cc1ccc(-n2c(SCC(=O)Nc3ccc4c5c(cccc35)CC4)nc(O)c(C)c2=O)cc1 the results were PP1 counter 6, Beta cell apopt 0, CSC inhib 0, PP5 primary 5, Calb FLC -3 and Mdm2-MdmX inh -4.
`Cc1cc(C)c(O)c(-c2cc(C(=O)Nc3c(C)n(C)n(-c4ccccc4)c3=O)[nH]n2)c1` gave PP1 counter 11, Beta cell apopt 5, CSC inhib 18, PP5 primary -2, Calb FLC 8 and Mdm2-MdmX inh 13.
C[C@]12CCC(O)CC1CCC1C2CC[C@]2(C)C(c3cc(C(F)(F)F)n[nH]3)CCC12 (some centres not stated) was read as PP1 counter -3, Beta cell apopt 19, CSC inhib 112*, PP5 primary 0, Calb FLC 11 and Mdm2-MdmX inh 29.
CC(=O)Nc1ccc2oc(-c3ccccc3Br)nc2c1 was read as PP1 counter -5, Beta cell apopt -4, CSC inhib 4, PP5 primary 1, Calb FLC 5 and Mdm2-MdmX inh -156.
Cc1nc2ccccc2c(=O)n1Nc1cccc(Cl)c1 was read as PP1 counter -1, Beta cell apopt -2, CSC inhib -4, PP5 primary -2, Calb FLC 2 and Mdm2-MdmX inh -15.
Screening O=C(/C=C/c1ccc2c(c1)OCCCO2)c1ccc2ccccc2c1O returned PP1 counter 1, Beta cell apopt -6, CSC inhib 95*, PP5 primary 1, Calb FLC 5 and Mdm2-MdmX inh 15.
c1ccc(-c2ccc3c(c2)c2c4n3CCN=C4CCC2)cc1 was read as PP1 counter 5, Beta cell apopt 3, PP5 primary 2, Calb FLC 99* and Mdm2-MdmX inh 32.
Screening O=C1c2[nH]nc(-c3ccccc3O)c2C(c2cccc(Cl)c2)N1Cc1ccco1 (configuration not stated) returned PP1 counter 9, Beta cell apopt 8, CSC inhib 92*, PP5 primary 8, Calb FLC -7 and Mdm2-MdmX inh 17.
Screening CS(=O)(=O)N1c2ccccc2[C@]2(Br)C[C@H]3C(=O)N[C@@H](Cc4ccccc4)C(=O)N3[C@H]12 returned PP1 counter 5, Beta cell apopt -6, PP5 primary -4, Calb FLC -4 and Mdm2-MdmX inh 11.
For CC(=O)c1cccc(NS(=O)(=O)c2ccc(N/C=C/C(=O)c3ccc(F)cc3)cc2)c1 the results were PP1 counter 3, Beta cell apopt 112*, CSC inhib 1, PP5 primary 4, Calb FLC -6 and Mdm2-MdmX inh 36.
COCc1cc(SC2CCCCC2)nc(C)n1 was read as PP1 counter -2, Beta cell apopt -2, CSC inhib -5, PP5 primary -3, Calb FLC -10 and Mdm2-MdmX inh 2.
